Measurements taken from PubChem BioAssay AID651582 (Sanford-Burnham Center for Chemical Genomics, 2012).
The campaign covered roughly 230,000 compounds. About 1,500 (0.65%) were called active.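 Rule for the calls: active = pattern-corrected inhibition of lipid staining of at least 50% with the nuclear-stain viability signal not falling by more than 50%; inactive = the rest, inconclusive results apart.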 The sample as a whole holds a higher share of actives than the screen did.

Assay: TAG lipid buildup reduction in H9c2 cells – cell-based, uHTS, fluorescence, primary screen (AID 651582);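 for inhibition: 0% = DMSO wells and 100% = triacsin C control wells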
Settings: Nile Red lipid (TAG) fluorescence, at 12.5 µM, cells loaded with 200 µM oleic acid; DAPI nuclei signal change (viability), lower = more cytotoxic: measured here: DAPI nuclei count viability; inhibition: stronger effect = higher value

| Compound | DAPI nuclei signal change (viability), lower = more cytotoxic [%] | inhibition |
| --- | --- | --- |
| CN1OC[C@@H]2CN[C@H](c3ccc(-c4ccccc4)cc3)C[C@@H]21 | -19.9 | 37.5% (inactive) |
| Cc1[nH]c2ccccc2c1C(=O)C(=O)NCc1nnnn1-c1cccc(F)c1 | 9.45 | -12.5% (inactive) |
| COc1cccc(-n2c(=S)sc3c(=O)n(-c4ccccc4OC)c(SCC4OCCO4)nc32)c1 | -13.5 | 20.8% (inactive) |
| COc1ccc(NC(=O)CNc2cc(S(=O)(=O)N3CCOCC3)ccc2N2CCOCC2)c(OC)c1 | 15.7 | -15.8% (inactive) |
| O=C(COC(=O)/C=C/c1cccc(Cl)c1)NCc1cccs1 | -2.53 | 1.94% (inactive) |
| CCCOc1ccccc1C1CC(=O)Nc2cc3c(cc21)OCO3 (stereo unspecified) | -7.65 | 28.7% (inactive) |
| COc1ccc(C(=O)Nc2nc(-c3ccc(OC)cc3)c(-c3ccc([N+](=O)[O-])cc3)s2)cc1 | -4.41 | 61.8% (active) |
| CSc1nc2ccc(NC(=O)c3c(F)cccc3F)cc2s1 | 1.73 | -11.3% (inactive) |
| COc1ccc(-c2csc(-c3cccs3)n2)cc1OC | -4.83 | -5.04% (inactive) |
| Cc1cccc(N2CCN(c3ccc(NC(=O)/C=C\C(=O)O)cc3)CC2)c1 | 1.52 | 7.15% (inactive) |
| CN(CC(=O)Nc1c(Cl)cccc1Cl)C(=O)CC1OC(=O)c2ccccc21 (stereo unspecified) | -7 | 2.91% (inactive) |
| COc1ccc(-c2cc(NC=O)c3ncc(-c4ccccc4)n3c2)cc1OC | -14.8 | 19.6% (inactive) |
| COc1ccc(OCC(=O)NNC(=O)c2ccc(-c3ccccc3)cc2)cc1 | -4.12 | -6.97% (inactive) |
| Nc1nnc(SCC(=O)Nc2ccc3nc(SCC(=O)Nc4ccccc4)sc3c2)s1 | -9.1 | -21.4% (inactive) |
| COc1cc(OC)c2ccc(=O)oc2c1C(CCN1CCN(c2ccccc2)CC1)c1ccc2c(c1)OCO2 (stereo unspecified) | 10.1 | 25.2% (inactive) |
| COc1ccc(-c2sc3ccc(OC)cc3c2C#Cc2ccccn2)cc1 | 5.72 | 13.1% (inactive) |
| COc1ccc(Cc2nnc(N/N=C/c3ccccc3O)[nH]c2=O)cc1OC | -27 | 50.4% (active) |
| CN(/N=C/c1ccccc1)C(=S)c1ccccc1 | -19.1 | 63.6% (active) |
| CCN(c1ccccc1)S(=O)(=O)c1ccc(C(=O)Nc2ccccc2OC)cc1 | 2.43 | 4.73% (inactive) |
| CC[C@]1(c2ccccc2OC)C(=O)N(C(=O)OC)N1C(=O)OC | 11 | -4.89% (inactive) |
| CCc1nc2c(OCC(=O)C(C)(C)C)cccn2c1N(C)C(=O)c1ccccc1F | -14.1 | 14.9% (inactive) |
| CC(=O)Nc1ccc2nc(NC(=O)CS(=O)(=O)c3ccc(F)cc3)sc2c1 | -3.72 | -0.551% (inactive) |
| CCc1ccc(OCC(O)CN2CCN(CCO)CC2)cc1 (stereo unspecified) | 4.43 | -3.68% (inactive) |
| COc1ccccc1Nc1nc(N)nc(CN(C)C2CCCCC2)n1 | -2.24 | -18.7% (inactive) |
| Cc1ccc2nc(C)cc(N/N=C/c3ccc(F)cc3)c2c1 | 4.22 | 4.13% (inactive) |
| CN(C)C(=O)c1cccc(-c2cnc3c(NC=O)cc(-c4ccc(C(=O)N5CCOCC5)cc4)cn23)c1 | -40.1 | 52.5% (active) |

| Compound | DAPI nuclei signal change (viability), lower = more cytotoxic [%] | inhibition |
| --- | --- | --- |
| CN1CCN(c2ccc(NC(=O)COc3ccc(Cl)cc3Cl)cc2)CC1 | 3.32 | -1.69% (inactive) |
| COc1cc(/C=C2\Oc3ccc(C#Cc4ccc(O)cc4)cc3C2=O)cc(OC)c1 | -0.886 | 120% (active) |
| O=C1OCC2=C1C(c1ccc(Cl)cc1)c1cc3c(cc1O2)OCO3 (stereo unspecified) | 6.8 | 11% (inactive) |
| Cc1nn(C)cc1/C=N/NC(=O)c1sc2ccccc2c1Cl | 6.2 | -14.7% (inactive) |
| CC(C)n1cnc2c(Nc3cccc(Cl)c3)nc(N(CCO)CCCO)nc21 | -20.3 | 56.1% (active) |
| COc1ccc2[nH]c3c(c2c1)CCN1C(=O)C(CC(=O)NCCCN(C)C)C[C@H](C(=O)N2CCOCC2)[C@@]31CCC1CCCC1 (stereo partly specified) | -19.4 | 31.2% (inactive) |
| CCOC(=O)/C=c1\s/c(=C\c2ccccc2OC)c(=O)n1CC(=O)N1CCOCC1 | -2.84 | 8.35% (inactive) |
| COc1cc(C(=O)OCC(=O)NC23CC4CC(CC(C4)C2)C3)cc(OC)c1OC | -0.331 | -18.4% (inactive) |
| C=CCn1c(CSc2nc3ccccc3s2)nnc1SCC(=O)NCc1ccco1 | -7.04 | -5.24% (inactive) |
| CC(C)(c1ccccc1)c1ccc(OCCN)cc1 | 10.8 | 22% (inactive) |
| O=C(Cc1ccccc1)N1CCN(S(=O)(=O)c2ccc([N+](=O)[O-])cc2)CC1 | -3.05 | -0.872% (inactive) |
| O=C(CCN1CCN(C/C=C/c2ccccc2)CC1)Nc1cccc(F)c1 | 11.8 | 13.2% (inactive) |
| NNC(=O)c1nnn(-c2nonc2N)c1CN1CCCC1 | -4.78 | -6.85% (inactive) |
| COc1ccc(-c2cc(C(F)(F)F)nc(S(C)(=O)=O)n2)cc1OC | -22.6 | 52.7% (active) |
| CN(C)S(=O)(=O)c1cccc(NC(=O)COc2ccc3ccccc3c2)c1 | -8.57 | -14% (inactive) |
| COc1ccc(/C=C2/CCCc3ccccc3C2=O)cc1 | -45.7 | 59.8% (active) |
| Cc1ccc(NC(=O)CN(C)C(=O)c2ccc(Cl)c(S(=O)(=O)NCc3ccco3)c2)cc1 | -5.08 | 12.3% (inactive) |
| CCCCN1C(=O)/C(=C/C=C2/C=Cc3ccccc3N2CC)SC1=S | 10.9 | 87.8% (active) |
| COC(=O)c1ccc(CN2CCCC(C(=O)Nc3cccc(-n4cnnn4)c3)C2)cc1 (stereo unspecified) | 3.39 | -0.9% (inactive) |
| O=C(NCCN1CCOCC1)c1ccc2c(c1)ncn2C1CCCC1 | 1.89 | -0.366% (inactive) |
| CCN(CC)CCC(c1cc(OC)c(OC)c(OC)c1)c1c(OC)cc(OC)c2c(-c3ccccc3)cc(=O)oc12 (stereo unspecified) | -19.6 | 30.8% (inactive) |
| CN(C)S(=O)(=O)c1cccc(NC(=S)NCc2ccc3c(c2)OCO3)c1 | 8.91 | -12.9% (inactive) |
| COc1ccc(-c2cc(NC=O)c3ncc(-c4cccc(C(=O)N(C)C)c4)n3c2)c(OC)c1 | -42.3 | 46% (inactive) |
| CS(=O)(=O)/C(C#N)=C/c1cccn1S(=O)(=O)c1ccc([N+](=O)[O-])cc1 | 8.58 | -3.62% (inactive) |
| CN(Cc1ccc(CNC[C@H]2O[C@@H](n3cnc4c(N)ncnc43)[C@H](O)[C@@H]2O)o1)S(C)(=O)=O | 2.25 | 3.67% (inactive) |
| Cc1ccccc1OCC(=O)Nc1ccc2c(c1)ncn2C | 5.22 | 2.71% (inactive) |

| Compound | DAPI nuclei signal change (viability), lower = more cytotoxic [%] | inhibition |
| --- | --- | --- |
| COc1ccc(Cl)cc1NC(=O)CN(C)C(=O)c1cc(-c2cccs2)nn1-c1ccccc1 | 3.57 | 2.51% (inactive) |
| C(=N/Nc1cc(N2CCOCC2)nc(N2CCOCC2)n1)/c1ccccc1 | -80.2 | 126% (inactive) |
| COc1ccccc1-c1nn(Cc2ccccc2)cc1C(=O)N1CCN(c2ncccn2)CC1 | -19.5 | 12.4% (inactive) |
| Cc1ccc(/C=N/NC(=S)NC2CCCCC2)o1 | -2.44 | 15.8% (inactive) |
| COc1ccc(OC)c(/C=C/C(=O)c2ccc3c(c2)OCO3)c1 | 4.46 | 9.85% (inactive) |
| CC(=O)NC(c1cccc(F)c1)c1nc(-c2cccc(F)c2)cs1 (stereo unspecified) | 2.1 | -15.8% (inactive) |
| CC(C)(C)OC(=O)C[C@@H]1C/C=C\C[C@@H](CC(=O)NCCO)C(=O)N[C@H](Cc2c[nH]c3ccccc23)COC1=O | 3.2 | -15.4% (inactive) |
| COc1cc(NC(=O)c2cc(-c3ccc(F)cc3OC(C)C)n[nH]2)cc(OC)c1OC | -6.58 | 5.57% (inactive) |
| Cc1cc(C)n(-c2cc(Oc3ccccc3)ncn2)n1 | 6.79 | -18.3% (inactive) |
| CCN(C(=O)COC(=O)c1cc(S(=O)(=O)N2CCc3ccccc32)ccc1OC)C1CCS(=O)(=O)C1 (stereo unspecified) | -4.55 | 3.02% (inactive) |
| CNC(=O)c1ccc(NC(=O)c2cccc(C(F)(F)F)c2)cc1 | -4.98 | -1.2% (inactive) |
| N#Cc1ccc(Oc2ccc(C(F)(F)F)cc2NC(=O)c2ccc(F)cc2)cc1 | 4.06 | -7.23% (inactive) |
| CNC(=O)NC(=O)C(C)N1CCN(C/C=C/c2ccccc2)CC1 (stereo unspecified) | 3.57 | 4.65% (inactive) |
| O=C(Nc1ccccc1)Oc1cccc2cccnc12 | -22.4 | 63.4% (active) |
| CN(C)CCNC(=O)c1cccc(-c2cnc3c(NC=O)cc(-c4cccc(C(F)(F)F)c4)cn23)c1 | -5.39 | 55.2% (active) |
| c1ccc(Cn2nnc3c(NCC4CC4)ncnc32)cc1 | -8.3 | 23.9% (inactive) |
| CCCCN(C=O)c1c(CC)nc2c(OCc3ccccc3C(=O)OC)cccn12 | -7.9 | 4.1% (inactive) |
| CCN(CC(=O)Nc1ccc(NC(C)=O)cc1)C(=O)CSC(=S)N1CCCC1 | -7.39 | -13.5% (inactive) |
| COc1ccccc1NC1=NC(c2ccc(Cl)cc2)N=C(N)N1 (stereo unspecified) | -23.4 | 58.3% (active) |
| Cc1c(C(=O)NNC(=O)c2ccncc2)oc2ccccc12 | -11 | 8.91% (inactive) |
| O=c1cc(N2CCN(Cc3ccccc3)CC2)c(-c2ccccc2)n[nH]1 | -7.21 | 20.7% (inactive) |
| COc1ccc(-c2c(C#N)cnc(C)c2C)c(O)c1OC | -5.41 | 12.5% (inactive) |
| CCN1C[C@@H]2[C@@H]3C(=O)N(Cc4ccccc4)C(=O)[C@@H]3[C@](C)(C1=O)N2C(=O)c1ccc(C(C)(C)C)cc1 | -6.19 | 19.2% (inactive) |
| O=S(=O)(Cc1cc(Sc2ccccc2)nc(-c2ccccc2)n1)c1ccccc1 | -1.14 | 12.7% (inactive) |
| CCN(CC)CCC(c1ccc2c(c1)OCO2)c1c(OC)cc(OC)c2c(-c3ccccc3)cc(=O)oc12 (stereo unspecified) | -32.4 | 57.5% (active) |
| CC(=O)c1cccc(-c2ccc(CN3C(CC(C)C)C(=O)N(Cc4cn(CC5CCCCC5)nn4)CCS3(=O)=O)cc2)c1 (stereo unspecified) | -20.7 | 52.2% (active) |
